Screens: PubChem, National Center for Advancing Translational Sciences (NCATS)
MARV entry inh – qHTS for inhibitors of binding or entry into cells for Marburg Virus | Marburg virus pseudotyped entry inhibition, cell reporter | Potency, µM (doses to about 37.8 µM), inactives show at the highest dose activity change, negative = inhibition, actives largely listed as inhibitors | hit rate 1.8% among 300,000 | AID 540276, 2011; calls by dose curve; tested in HEK293 cells
FMDV antiviral – High Throughput Screening for Foot and Mouth Disease Virus Antivirals; Potency, µM (doses to about 57.9 µM), without a hit: top-dose activity change, negative = inhibition, most hits filed as inhibitors; FMDV antiviral cell-based qHTS; hit rate 1.2% among 410,000; calls by dose curve; tested in HEK293T cells; further: read-out not given here; nearly all actives have a fitted effect of over 45% in size
Vaccinia Venus – qHTS for Stage-Specific Inhibitors of Vaccinia Orthopoxvirus: Venus Reporter Primary qHTS; hit rate 0.46% among 330,000; Potency, µM (doses to about 36.5 µM), without a hit: at the highest dose activity change, negative = inhibition, actives largely listed as inhibitors; Vaccinia virus Venus reporter expression, fluorescence; AID 720580, 2013; calls by dose curve; tested in A549 cells; further: nearly all actives have a fitted effect of over 30% in size
Vaccinia mCherry – qHTS for Stage-Specific Inhibitors of Vaccinia Orthopoxvirus: mCherry Reporter Primary qHTS. hit rate 0.63% among 310,000. Vaccinia virus mCherry reporter infection, fluorescence. AID 720579, 2013. Potency, µM (series often up to 36.5 µM), inactives show at the highest dose activity change, negative = inhibition, actives largely listed as inhibitors; calls by dose curve; tested in A549 cells; further: nearly all actives have a fitted effect of over 35% in size
Lassa entry inh – qHTS for Inhibitors of binding or entry into cells for Lassa Virus; Potency, µM (top dose mostly 37.9 µM), for the others: top-dose activity change, negative = inhibition, most hits filed as inhibitors; AID 540256, 2011; Lassa virus pseudotype entry inhibition, cell reporter; hit rate 1.2% among 300,000; calls by dose curve; tested in HEK293 cells; further: nearly all actives have a fitted effect of over 50% in size
* marks the source's active call; other numbers are inactive results; [ ] = dose if it differs, or a comment. Only some compounds are listed: those with a hit (about 3.2% of all), similar ones and a draw of the others. On the % scale 0 is the no-effect control and ±100 the full control effect; potency means the concentration at half of the fitted maximal effect.

CCCCCCCCCC(=O)N/N=C/c1ccc(C)s1 was read as MARV entry inh inconclusive, FMDV antiviral 0% and Lassa entry inh 9.2µM*.
Screening COc1ccc(NC(=O)/C(C#N)=C/c2c(C)nn(-c3ccc(F)cc3)c2Cl)cc1Cl returned MARV entry inh 5%, FMDV antiviral inconclusive, Vaccinia Venus -7%, Vaccinia mCherry -11% and Lassa entry inh -7%.
C[C@@H]1O[C@@H](O[C@H]2C[C@@H](O)[C@]3(CO)[C@H]4[C@H](O)C[C@]5(C)[C@@H]([C@@H]6COC(=O)C6)CC[C@]5(O)[C@@H]4CC[C@]3(O)C2)[C@H](O)[C@H](O)[C@H]1O was read as MARV entry inh 0.32µM*.
C[C@H](NC(=O)CSc1nnc(COc2ccccc2)o1)c1ccccc1 was read as MARV entry inh -23%.
For Cc1ccc(-n2cc(CN3CCC(O)(c4ccccn4)CC3)c(-c3ccc(F)cc3)n2)cc1 the results were MARV entry inh 4µM*, FMDV antiviral -29%, Vaccinia Venus inconclusive, Vaccinia mCherry inconclusive and Lassa entry inh inconclusive.
`Cc1ccc2nc(-c3ccccc3C)c(CN(CC3CCCO3)C(=O)c3cccs3)cc2c1` (configuration not stated) gave FMDV antiviral -5%, Vaccinia Venus -9% and Vaccinia mCherry -3%.
For CC1(C)CC(=O)C=C(NCC(O)c2ccccc2)C1 (configuration not stated) the results were FMDV antiviral -5%.
For Cc1nn(Cc2ccccc2)c(C)c1C=C1C(=O)NC(=S)NC1=O the results were MARV entry inh -9%, FMDV antiviral 14µM*, Vaccinia Venus -3%, Vaccinia mCherry inactive and Lassa entry inh 2%.
Screening CS(=O)(=O)Cc1ccc(C(=O)N(CCc2ccccc2)Cc2ccccc2)cc1 returned FMDV antiviral -3%.
For COc1ccc(COCC(O)CN2CCN(S(=O)(=O)c3ccc(C(C)C)cc3)CC2)cc1 (configuration not stated) the results were MARV entry inh inconclusive, FMDV antiviral -26%, Vaccinia Venus -27%, Vaccinia mCherry inconclusive and Lassa entry inh inconclusive.
`C#C[C@]1(OC(C)=O)CCC2C3CCC4=CC(=O)CCC4C3CC[C@]21C` (some centres not stated) gave FMDV antiviral inconclusive, Vaccinia Venus -10% and Vaccinia mCherry -15%.
`COCC(=O)Nc1cc(C(=O)N2CCc3c(Cl)cccc3C2)c2c(c1)nc(-c1ccncc1)n2C` gave FMDV antiviral -3%, Vaccinia Venus 0% and Vaccinia mCherry inactive.
`COc1ccc(Cc2cnc(N)s2)cc1` gave MARV entry inh 0%[46.1 µM], FMDV antiviral 8%, Vaccinia Venus -9%, Vaccinia mCherry inactive and Lassa entry inh 0%[46.1 µM].
`O=S(=O)(c1ccc(Cl)cc1)c1cnc2ccccc2n1` gave MARV entry inh -61%[46.1 µM], FMDV antiviral 25µM*, Vaccinia Venus -4%, Vaccinia mCherry -9% and Lassa entry inh inconclusive.
For Cc1ccc(CS(=O)(=O)Cc2ccc(C(=O)NCCc3ccc(Cl)cc3)o2)cc1 the results were FMDV antiviral -23%, Vaccinia Venus -3%, Vaccinia mCherry -20% and Lassa entry inh -5%[46.1 µM].
For CCOC(=O)c1cc2c(c(-c3ccccc3)n1)[C@@H](CCO)N(S(=O)(=O)C(C)(C)C)C2 the results were FMDV antiviral -16%, Vaccinia Venus -17% and Vaccinia mCherry inactive.
COc1cccc(C2(CC(=O)N3CCN(c4ccccc4O)CC3)CC(=O)N(C3CCCC3)C2=O)c1 (configuration not stated) was read as FMDV antiviral 30%, Vaccinia Venus -24% and Vaccinia mCherry -3%.
For O=C(c1ccc(Cl)c([N+](=O)[O-])c1)N1CCN(c2ccccn2)CC1 the results were MARV entry inh inconclusive, FMDV antiviral -24%, Vaccinia Venus -5%, Vaccinia mCherry -9% and Lassa entry inh 2%.
`CCN(CC)C(=O)[C@H]1CC(CC(=O)NCc2cccc(C(F)(F)F)c2)C(=O)N2CCc3c([nH]c4ccc(OC)cc34)[C@]12C` (some centres not stated) gave MARV entry inh 2%, FMDV antiviral inconclusive, Vaccinia Venus inconclusive and Vaccinia mCherry 10µM*.
COC(=O)CSC1=C(C#N)C(c2ccc(F)cc2)CC(=O)N1 (configuration not stated) was read as FMDV antiviral -23%, Vaccinia Venus -18% and Vaccinia mCherry -20%.
C#CCOCCOCCOCCNc1nc(N2CCN(C(=O)CCCCCCCCCCNC(=O)[C@H](CCCCN)n3cc(CCO)nn3)CC2)nc(N2CCN(C(=O)CCCCCCCCCCNC(=O)[C@H](CCCN=C(N)N)n3cc(C[C@@H](C)CC)nn3)CC2)n1 was read as FMDV antiviral inconclusive, Vaccinia Venus 10µM* and Vaccinia mCherry inconclusive.
`S=C(NN=C(c1ccccc1)c1ccccn1)N(Cc1ccccn1)Cc1ccccn1` gave MARV entry inh 0.63µM*, FMDV antiviral -20%, Vaccinia Venus inconclusive, Vaccinia mCherry 2.5µM* and Lassa entry inh inconclusive.
